# Measured values from publication PMC11208138.
# Tests used:
# Test in all cases: cross-link between two proteins; cross-linking mass spectrometry
# [1] = molecular target: Heterogeneous nuclear ribonucleoproteins C1/C2 (UniProt P07910)
# [2] = molecular target: NHP2-like protein 1 (UniProt P55769)
# [3] = molecular target: Ubiquitin carboxyl-terminal hydrolase 39 (UniProt Q53GS9)
# [4] = molecular target: Serine/arginine-rich splicing factor 1 (UniProt Q07955)
# Serine/arginine-rich splicing factor 1, sequence (Q07955 whole entry): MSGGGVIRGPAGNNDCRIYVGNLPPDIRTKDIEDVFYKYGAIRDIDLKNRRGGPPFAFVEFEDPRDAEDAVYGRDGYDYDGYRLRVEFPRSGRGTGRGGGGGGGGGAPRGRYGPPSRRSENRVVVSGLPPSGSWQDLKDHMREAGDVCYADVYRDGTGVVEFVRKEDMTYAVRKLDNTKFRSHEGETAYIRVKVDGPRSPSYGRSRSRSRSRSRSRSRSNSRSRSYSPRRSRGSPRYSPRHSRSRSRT
# NHP2-like protein 1, sequence (P55769 whole entry): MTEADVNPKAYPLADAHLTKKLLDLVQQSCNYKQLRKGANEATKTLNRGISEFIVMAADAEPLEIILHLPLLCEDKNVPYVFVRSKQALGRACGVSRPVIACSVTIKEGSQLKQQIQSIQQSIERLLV
# Heterogeneous nuclear ribonucleoproteins C1/C2, sequence (P07910 whole entry): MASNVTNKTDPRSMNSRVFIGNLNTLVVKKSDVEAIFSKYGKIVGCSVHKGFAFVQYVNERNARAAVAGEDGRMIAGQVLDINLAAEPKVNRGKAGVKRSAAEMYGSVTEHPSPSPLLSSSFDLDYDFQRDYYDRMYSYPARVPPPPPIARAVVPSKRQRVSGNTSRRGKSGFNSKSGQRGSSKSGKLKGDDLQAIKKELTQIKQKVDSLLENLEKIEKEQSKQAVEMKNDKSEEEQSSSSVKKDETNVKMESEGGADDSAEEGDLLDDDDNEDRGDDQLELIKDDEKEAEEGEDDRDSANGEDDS
# Ubiquitin carboxyl-terminal hydrolase 39, sequence (Q53GS9 whole entry): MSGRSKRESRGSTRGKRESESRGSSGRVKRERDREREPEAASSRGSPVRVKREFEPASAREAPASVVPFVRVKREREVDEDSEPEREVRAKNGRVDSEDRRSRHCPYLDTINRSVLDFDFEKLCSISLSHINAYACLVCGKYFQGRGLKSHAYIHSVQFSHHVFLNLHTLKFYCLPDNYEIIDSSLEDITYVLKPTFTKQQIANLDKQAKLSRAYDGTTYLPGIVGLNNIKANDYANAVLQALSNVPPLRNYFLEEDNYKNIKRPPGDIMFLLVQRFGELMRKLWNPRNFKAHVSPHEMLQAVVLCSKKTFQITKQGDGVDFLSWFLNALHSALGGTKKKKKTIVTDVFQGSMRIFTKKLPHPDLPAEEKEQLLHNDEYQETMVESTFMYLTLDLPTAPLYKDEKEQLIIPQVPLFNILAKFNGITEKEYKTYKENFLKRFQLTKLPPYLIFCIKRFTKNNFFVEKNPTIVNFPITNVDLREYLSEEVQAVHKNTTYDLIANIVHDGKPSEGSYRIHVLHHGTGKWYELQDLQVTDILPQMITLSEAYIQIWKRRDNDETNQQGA
substance,measurement,setting,value
"Survival of motor neuron-related-splicing factor 30, O75940",listed as a hit,[1],yes
"Pre-mRNA-processing factor 6, O94906",listed as a hit,[2],yes
same,listed as a hit,[3],yes
"Probable ATP-dependent RNA helicase DDX5, P17844",listed as a hit,[4],yes
